Assay results taken from PubChem BioAssay (NCATS).
Records with an inconclusive call do not appear. Active and inactive are the calls of the source. Unless noted, the call rests on the fitted dose curve.

What was measured:
[1] = qHTS for Inhibitors of the Functional Ribonucleoprotein Complex (vRNP) of Lassa (LASV) Arenavirus: LASV Primary Screen - GLuc reporter signal (AID 1347082; calls by dose curve; tested in HEK293 reporter line; further: nearly all actives have a fitted effect of over 60% in size)
[2] = qHTS for Inhibitors of the Functional Ribonucleoprotein Complex (vRNP) of Lassa (LASV) Arenavirus: Viability assay - alamar blue signal for LASV Primary Screen (AID 1347083; calls by dose curve; tested in HEK293 reporter line; further: nearly all actives have a fitted effect of over 80% in size)
[3] = qHTS for Inhibitors of the Functional Ribonucleoprotein Complex (vRNP) of Lymphocytic Choriomeningitis Arenaviruses (LCMV): Viability assay - alamar blue signal for LCMV Primary Screen (AID 1347085; calls by dose curve; tested in HEK293 reporter line; further: nearly all actives have a fitted effect of over 80% in size)
[4] = target: Nucleoprotein (Lymphocytic choriomeningitis virus (strain Armstrong)) (UniProt P09992); assay: qHTS for Inhibitors of the Functional Ribonucleoprotein Complex (vRNP) of Lymphocytic Choriomeningitis Arenaviruses (LCMV): LCMV Primary Screen - GLuc reporter signal (AID 1347086); further: nearly all actives have a fitted effect of over 70% in size
Chain of Nucleoprotein (Lymphocytic choriomeningitis virus (strain Armstrong)) (P09992 whole entry, looked up): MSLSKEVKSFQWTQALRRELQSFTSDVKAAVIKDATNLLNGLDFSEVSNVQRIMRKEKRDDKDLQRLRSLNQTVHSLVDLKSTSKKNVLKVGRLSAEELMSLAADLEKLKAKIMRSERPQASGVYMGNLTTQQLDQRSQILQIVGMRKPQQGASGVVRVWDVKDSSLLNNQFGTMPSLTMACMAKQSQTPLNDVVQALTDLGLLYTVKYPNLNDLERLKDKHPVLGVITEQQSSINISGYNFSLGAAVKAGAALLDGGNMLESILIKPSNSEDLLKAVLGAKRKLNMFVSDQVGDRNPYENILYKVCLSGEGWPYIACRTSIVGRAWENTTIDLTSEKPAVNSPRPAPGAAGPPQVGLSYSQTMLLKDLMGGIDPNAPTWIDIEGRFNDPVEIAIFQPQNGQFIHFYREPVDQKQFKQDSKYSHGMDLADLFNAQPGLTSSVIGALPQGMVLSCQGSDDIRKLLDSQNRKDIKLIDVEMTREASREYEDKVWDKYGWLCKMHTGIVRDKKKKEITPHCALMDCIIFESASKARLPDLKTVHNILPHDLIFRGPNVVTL
Further: series mostly up to about 57 µM.
On the % scale 0 is the no-effect control and ±100 the full control effect.

O=C(/C=C/c1ccccc1)OCc1ccccc1
inactive: Potency [1] | Potency [2] | Potency [3] | Potency [4]

Cc1cc(=O)c2c(O)c3c(O)cc(=O)c4c3c3c(cc(O)c1c23)C(C)(C)C=4O
inactive: Potency [1] | Potency [2] | Potency [3] | Potency [4]

O=C(O)c1cc(-c2ccccc2)nc2ccccc12
inactive: Potency [1] | Potency [2] | Potency [3] | Potency [4]

OC[C@H]1O[C@@H](n2cnc3c2NC=NC[C@H]3O)C[C@@H]1O
inactive: Potency [1] | Potency [2] | Potency [3] | Potency [4]

CN1CCN(C(=O)C2CCCCC2)CC1
inactive: Potency [1] | Potency [2] | Potency [3] | Potency [4]

Cc1nc2c([nH]1)c(=O)n(C)c(=O)n2Cc1ccco1
inactive: Potency [1] | Potency [2] | Potency [3] | Potency [4]

Nc1nc(-c2ccccc2)c(Br)c(=O)[nH]1
inactive: Potency [1] | Potency [2] | Potency [3] | Potency [4]

COP(=O)(OC)OC(c1ccc(Cl)cc1)P(=O)(OC)OC (stereo not given)
inactive: Potency [1] | Potency [2] | Potency [3] | Potency [4]

CC(=O)[C@H]1CC[C@H]2[C@@H]3C=CC4=CC(=O)CC[C@@]4(C)[C@@H]3CC[C@]12C
inactive: Potency [1] | Potency [2] | Potency [3] | Potency [4]

Cc1onc(-c2c(Cl)cccc2Cl)c1C(=O)Cl
inactive: Potency [1] | Potency [2] | Potency [3] | Potency [4]

C=CCc1ccc(O)c(OC)c1
inactive: Potency [1] | Potency [2] | Potency [3] | Potency [4]

CN1[C@@H]2CCC[C@@H]1CC(NC(=O)c1nn(C)c3ccccc13)C2 (stereo not given in full)
inactive: Potency [1] | Potency [2] | Potency [3] | Potency [4]

FC(F)(F)c1ccccc1-n1ccnc1
inactive: Potency [1] | Potency [2] | Potency [3] | Potency [4]

CN1C(C(=O)Nc2ccccn2)=C(O)c2ccccc2S1(=O)=O
inactive: Potency [1] | Potency [2] | Potency [3] | Potency [4]

COc1ccc2nc(SCc3ncc(C)c(OC)c3C)[nH]c2c1
inactive: Potency [1] | Potency [2] | Potency [3] | Potency [4]

O=C(C1CCCCC1)N1CC(=O)N2CCCc3ccccc3C2C1 (stereo not given)
inactive: Potency [1] | Potency [2] | Potency [3] | Potency [4]

CC1CCN(CCCC(=O)c2ccc(F)cc2)CC1
inactive: Potency [1] | Potency [2] | Potency [3] | Potency [4]

NC(=O)c1cc[n+](CC2=C(C(=O)[O-])N3C(=O)[C@@H](NC(=O)Cc4cccs4)[C@H]3SC2)cc1
inactive: Potency [1] | Potency [2] | Potency [3] | Potency [4]

CC(=O)Oc1ccc(C)cc1
inactive: Potency [1] | Potency [2] | Potency [3] | Potency [4]

COc1ccc(Cc2cnc(N)nc2N)cc1OC
inactive: Potency [1] | Potency [2] | Potency [3] | Potency [4]

C[N+](C)(C)CCCCCC[N+](C)(C)C
inactive: Potency [1] | Potency [2] | Potency [3] | Potency [4]

CCCCCCCCCCCCCCCC(=O)O
inactive: Potency [1] | Potency [2] | Potency [3] | Potency [4]

COc1ccc(C(=O)c2ccccc2O)c(O)c1
inactive: Potency [1] | Potency [2] | Potency [3] | Potency [4]

CCCCOC(=O)CC(CC(=O)OCCCC)(OC(C)=O)C(=O)OCCCC
inactive: Potency [1] | Potency [2] | Potency [3] | Potency [4]

Cc1c(C(=O)O)c(O)cc2c1C(=O)c1c(O)c([C@@H]3O[C@H](CO)[C@@H](O)[C@H](O)[C@H]3O)c(O)c(O)c1C2=O
inactive: Potency [1] | Potency [2] | Potency [3] | Potency [4]

C/C=C1\[C@H]2C=C(C)C[C@]1(N)c1ccc(=O)[nH]c1C2
inactive: Potency [1] | Potency [2] | Potency [3] | Potency [4]

C[N+](C)(C)CCOC(N)=O
inactive: Potency [1] | Potency [2] | Potency [3] | Potency [4]

Nc1ccc([N+](=O)[O-])c(C(F)(F)F)c1
inactive: Potency [1] | Potency [2] | Potency [3] | Potency [4]

O=C(O)[C@@H](O)[C@H](O)[C@H](O)[C@@H](O)C(=O)O
inactive: Potency [1] | Potency [2] | Potency [3] | Potency [4]

NCCS(=O)(=O)O
inactive: Potency [1] | Potency [2] | Potency [3] | Potency [4]

O=C1CC2(CCCC2)CC(=O)N1
inactive: Potency [1] | Potency [2] | Potency [3] | Potency [4]

O=C(O)c1ccccc1Nc1cccc(C(F)(F)F)c1
inactive: Potency [1] | Potency [2] | Potency [3] | Potency [4]

Nc1ccc(C(=O)O)c(O)c1
inactive: Potency [1] | Potency [2] | Potency [3] | Potency [4]

CCn1cc(C(=O)O)c(=O)c2cnc(N3CCCC3)nc21
inactive: activity change, negative = inhibition [1] 2.17% [at 11.5 µM] | activity change, negative = reduced viability [2] 9.34% [at 11.5 µM] | activity change, negative = lower viability [3] 6.9% [at 11.5 µM] | activity change, negative = inhibition [4] 14.6% [at 11.5 µM]

CCn1cc(C(=O)O)c(=O)c2cnc(N3CCNCC3)nc21
inactive: Potency [1] | Potency [2] | Potency [3] | Potency [4]

CC(C)CCCC(C)NCCC(C)C (stereo not given)
inactive: Potency [1] | Potency [2] | Potency [3] | Potency [4]

COC(=O)[C@@H]1[C@H]2C[C@H]3c4[nH]c5ccccc5c4CCN3C[C@@H]2CC[C@@H]1O
inactive: Potency [1] | Potency [2] | Potency [3] | Potency [4]

Cc1cc(C)nc(NS(=O)(=O)c2ccc(N)cc2)n1
inactive: Potency [1] | Potency [2] | Potency [3] | Potency [4]

O=c1cc[nH]c(=S)[nH]1
inactive: Potency [1] | Potency [2] | Potency [3] | Potency [4]

O=C(O)CCCC[P+](c1ccccc1)(c1ccccc1)c1ccccc1
inactive: Potency [1] | Potency [2] | Potency [3] | Potency [4]

FC1(F)C(F)(F)C(F)(F)C2(F)C(F)(F)C(F)(F)C(F)(F)C(F)(F)C2(F)C1(F)F (stereo not given)
inactive: Potency [1] | Potency [2] | Potency [3] | Potency [4]

CCCc1c(OCCCCc2nn[nH]n2)ccc(C(C)=O)c1O
inactive: Potency [1] | Potency [2] | Potency [3] | Potency [4]

O=C(CCBr)N1CCN(C(=O)CCBr)CC1
inactive: Potency [1] | Potency [2] | Potency [3] | Potency [4]

O=C1c2ccccc2CCc2ccccc21
inactive: Potency [1] | Potency [2] | Potency [3] | Potency [4]

COc1ccc(C(=O)CC(=O)c2ccc(C(C)(C)C)cc2)cc1
inactive: Potency [1] | Potency [2] | Potency [3] | Potency [4]

COc1cc2c3cc1Oc1cc(ccc1O)C[C@@H]1c4c(cc(OC)c(O)c4Oc4ccc(cc4)C[C@@H]3N(C)CC2)CC[N+]1(C)C
inactive: Potency [1] | Potency [2] | Potency [3] | Potency [4]

O=C(O)c1cc(=O)[nH]c(=O)[nH]1
inactive: Potency [1] | Potency [2] | Potency [3] | Potency [4]

CCCCC(O)/C=C(C)/C=C/C=C/C(=O)N1CCCC1=O (stereo not given)
inactive: Potency [1] | Potency [2] | Potency [3] | Potency [4]

Cc1onc(-c2ccccc2)c1-c1ccc(S(N)(=O)=O)cc1
inactive: Potency [1] | Potency [2] | Potency [3] | Potency [4]

CCS(=O)(=O)CCn1c([N+](=O)[O-])cnc1C
inactive: Potency [1] | Potency [2] | Potency [3] | Potency [4]

CCN1CCCC1CN (stereo not given)
inactive: Potency [1] | Potency [2] | Potency [3] | Potency [4]

CC1CC(OC(=O)c2ccccc2O)CC(C)(C)C1 (stereo not given)
inactive: Potency [1] | Potency [2] | Potency [3] | Potency [4]

C[C@H]1C[C@H](O)c2ccsc2S1(=O)=O
inactive: Potency [1] | Potency [2] | Potency [3] | Potency [4]

CN(C)C(=O)Oc1ccc[n+](C)c1
inactive: Potency [1] | Potency [2] | Potency [3] | Potency [4]

O=C(OOC(=O)c1ccccc1)c1ccccc1
inactive: Potency [1] | Potency [2] | Potency [3] | Potency [4]

CCN1CC(CCN2CCOCC2)C(c2ccccc2)(c2ccccc2)C1=O (stereo not given)
inactive: Potency [1] | Potency [2] | Potency [3] | Potency [4]

CC(=O)OC(C)OC(=O)C(C)c1ccc(-c2ccccc2)c(F)c1 (stereo not given)
inactive: Potency [1] | Potency [2] | Potency [3] | Potency [4]

OC1(c2ccc(Cl)cc2)CCNCC1
inactive: Potency [1] | Potency [2] | Potency [3] | Potency [4]

COc1ccc2cccc(CCNC(C)=O)c2c1
inactive: Potency [1] | Potency [2] | Potency [3] | Potency [4]

CCCCCCCCCCCCCCCCCCN(C)C
inactive: Potency [1] | Potency [2] | Potency [3] | Potency [4]
